Results: PubChem BioAssay (EPA / NIEHS)
Where “and” joins values, the source holds several entries; their conditions need not be identical. Equal values may be shown once. Inconclusive results are not listed. A structure can be active in one record and inactive in another. Calls of active or inactive are those of the source. Rule for the calls: active = hit-call score of the fitted dose curve at least 0.9, where 1 is the maximum; inconclusive = response in the unintended direction; inactive = score below 0.9.

target: human Serotonin, 5-Hydroxytryptamine Receptor 5A (5HT5A), HTR5A (gene 3361) (UniProt P47898); assay: NVS_GPCR_h5HT5A: NovaScreen (NVS) G Protein-Coupled Receptor Assay for human Serotonin, 5-Hydroxytryptamine Receptor 5A (5HT5A) (AID 2283251)
Sequence (P47898 whole entry, looked up): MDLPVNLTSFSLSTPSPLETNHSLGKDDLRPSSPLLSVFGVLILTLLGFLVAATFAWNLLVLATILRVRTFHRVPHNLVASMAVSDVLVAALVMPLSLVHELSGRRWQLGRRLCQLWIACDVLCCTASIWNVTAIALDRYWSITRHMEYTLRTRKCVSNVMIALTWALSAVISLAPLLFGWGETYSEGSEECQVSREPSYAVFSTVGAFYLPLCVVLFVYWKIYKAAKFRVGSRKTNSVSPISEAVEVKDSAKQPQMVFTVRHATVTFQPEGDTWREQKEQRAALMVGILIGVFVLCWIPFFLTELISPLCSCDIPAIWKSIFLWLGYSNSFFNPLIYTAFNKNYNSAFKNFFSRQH
Method in brief: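 Membranes from HEK293 cells, radioligand binding read by filtration and scintillation after 1 h. Single-concentration duplicate testing at 25 uM, then concentration-response for actives; positive-direction fitting relative to DMSO.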

Row | SMILES | outcome | AC50
1 | COc1ccc(C(c2ccc(OC)cc2)C(Cl)(Cl)Cl)cc1 | inactive | 
2 | O=C(Nc1ccccc1)Nc1ccnc(Cl)c1 |  | 7.13 µM (active)
3 | CCCN(CCC)c1c([N+](=O)[O-])cc(S(N)(=O)=O)cc1[N+](=O)[O-] | inactive | 
4 | Fc1ccc(Oc2ccnc3cc(Cl)cc(Cl)c23)cc1 | inactive | 
5 | CON(C)C(=O)Nc1ccc(Cl)c(Cl)c1 |  | 7.75 µM (active)
6 | CCON=C(CC)C1=C(O)CC(c2c(C)cc(C)cc2C)CC1=O (configuration not stated) | inactive | 
7 | CCOc1cc(Oc2ccc(C(F)(F)F)cc2Cl)ccc1[N+](=O)[O-] | inactive | 
8 | OC(c1ccc(Cl)cc1)(c1cncnc1)c1ccccc1Cl (configuration not stated) | inactive | 
9 | COc1nc(C)nc(NC(=O)NS(=O)(=O)c2ccccc2CCC(F)(F)F)n1 | inactive | 
10 | Cc1cc(Cl)ccc1OCC(=O)O | inactive | 
11 | C#CCOS(=O)OC1CCCCC1Oc1ccc(C(C)(C)C)cc1 (configuration not stated) |  | 35 µM (active)
12 | CC1COC(Cn2cncn2)(c2ccc(Oc3ccc(Cl)cc3)cc2Cl)O1 (configuration not stated) |  | 6.37 µM (active)
13 | CCNc1nc(Cl)nc(NC(C)C)n1 | inactive | 

target: guinea pig Opioid, Kappa 1 Receptor (OpiateK), OPRK1 (gene 100135587) (UniProt P41144); assay: NVS_GPCR_gOpiateK: NovaScreen (NVS) G Protein-Coupled Receptor Assay for guinea pig Opioid, Kappa 1 Receptor (OpiateK) (AID 2283252);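 note: radioligand displacement from kappa opioid receptor in guinea pig cerebellar membranes; active means reduced radioligand binding relative to DMSO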
Sequence (P41144 whole entry, looked up): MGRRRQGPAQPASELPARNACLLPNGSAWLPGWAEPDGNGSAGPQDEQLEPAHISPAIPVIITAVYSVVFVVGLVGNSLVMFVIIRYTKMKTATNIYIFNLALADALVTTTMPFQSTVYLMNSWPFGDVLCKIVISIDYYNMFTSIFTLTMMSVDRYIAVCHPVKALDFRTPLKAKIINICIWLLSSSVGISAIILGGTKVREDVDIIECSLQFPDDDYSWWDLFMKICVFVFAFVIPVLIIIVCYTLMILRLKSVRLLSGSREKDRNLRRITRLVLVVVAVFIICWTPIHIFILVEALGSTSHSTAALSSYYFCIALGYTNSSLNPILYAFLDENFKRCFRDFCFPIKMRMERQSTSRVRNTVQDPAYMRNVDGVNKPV
Procedure: NVS_GPCR_gOpiateK is a biochemical, single-readout assay that uses extracted gene-proteins from Guinea pig cerebellar membranes in a tissue-based cell-free assay. Measurements were taken 2 hours after chemical dosing in a 48-well plate.NVS_GPCR_gOpiateK is one of one assay component(s) measured or calculated from the NVS_GPCR_gOpiateK assay. It is designed to make measurements of radioligand binding, a form of binding reporter, as detected with scintillation counting signals by Filter-based radiodetection technology.Data from the assay component NVS_GPCR_gOpiateK was analyzed into 1 assay endpoint. This assay endpoint, NVS_GPCR_gOpiateK, was analyzed in the positive analysis fitting direction relative to DMSO as the negative control and baseline of activity. Using a type of binding reporter, loss-of-signal activity can be used to understand changes in the binding as they relate to the gene Oprk1. Furthermore, this assay endpoint can be referred to as a primary readout, because the performed assay has only produced 1 assay endpoint. To generalize the intended target to other relatable targets, this assay endpoint is annotated to the gpcr intended target family, where the subfamily is rhodopsin-like receptor.
(§1) Binding assays used specific radioligands (tritiated, iodinated) with non-radioactive competitive displacement ligands in agonist or antagonist protocols (as indicated) and various reference compounds and inhibitors to titrate specific binding to receptors and transporters. Most enzyme assays (CYPs, kinases, phosphatases, proteases, HDACs) used recombinant protein and specific substrates (fluorescence mostly, some colorimetric and radioactive) and inhibitors, followed by a biochemical separation of substrate and product. All assays for the biochemical HTS were initially run in duplicate at a single concentration (10 uM for CYP450 assays and 25 uM for all others). […] Each assay was run with positive and negative controls, and concurrent controls on every plate. The follow-up (secondary) screen tested active chemical-pairs in concentration series, as well as a few additional assays not tested in the primary screen, some selected negative inactives, and several cases re-run in the concentration series for confirmatory purposes.

Row | SMILES | AC50 | outcome
14 | CCCCNC(=O)OCC#CI | 37.9 µM (active) and 40.9 µM (active) | 
15 | CCOC(=O)CC(SP(=S)(OC)OC)C(=O)OCC (configuration not stated) | 15.2 µM (active) | 
16 | CCCC1COC(Cn2cncn2)(c2ccc(Cl)cc2Cl)O1 (configuration not stated) | 16.6 µM (active) | 
17 | CN(C)C(=S)SSC(=S)N(C)C |  | inactive
18 | OC(c1ccc(Cl)cc1)(c1cncnc1)c1ccccc1Cl (configuration not stated) | 9.41 µM (active) | 
19 | CO/C=C(/C(=O)OC)c1ccccc1Oc1cc(Oc2ccccc2C#N)ncn1 | 12.3 µM (active) [middle of 4 runs] | 
20 | CS/C(C)=N/OC(=O)N(C)SN(C)C(=O)O/N=C(\C)SC | 25 µM (active) | 
21 | CC1COC(Cn2cncn2)(c2ccc(Oc3ccc(Cl)cc3)cc2Cl)O1 (configuration not stated) |  | inactive

target: human Adenosine A1 Receptor (AdoRA1), ADORA1 (gene 134) (UniProt P30542); assay: NVS_GPCR_hAdoRA1: NovaScreen (NVS) G Protein-Coupled Receptor Assay for human Adenosine A1 Receptor (AdoRA1) (AID 2283254)
Sequence (P30542 whole entry, looked up): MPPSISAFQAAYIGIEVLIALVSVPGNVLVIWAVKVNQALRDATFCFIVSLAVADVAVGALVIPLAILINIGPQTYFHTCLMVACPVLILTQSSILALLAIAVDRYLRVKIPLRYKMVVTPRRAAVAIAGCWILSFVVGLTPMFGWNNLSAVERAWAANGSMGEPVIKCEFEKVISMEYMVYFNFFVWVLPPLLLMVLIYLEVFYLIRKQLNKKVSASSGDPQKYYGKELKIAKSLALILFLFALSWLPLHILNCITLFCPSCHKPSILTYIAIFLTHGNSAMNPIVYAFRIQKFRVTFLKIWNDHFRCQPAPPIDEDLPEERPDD
Method in brief: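 Each chemical is first tested twice at 25 uM, actives later in dilution series, against a radioligand bound to human cortex membranes; after 1 h, filter-retained counts are compared with DMSO controls, lower signal indicating displacement.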

Row | SMILES | AC50 | outcome
22 | COc1nc(NC(C)C)nc(NC(C)C)n1 | 8.99 µM (active) | 
23 | COc1ccc(C(c2ccc(OC)cc2)C(Cl)(Cl)Cl)cc1 | 6.77 µM (active) | 
24 | COC(=O)N(OC)c1ccccc1COc1ccn(-c2ccc(Cl)cc2)n1 | 5.54 µM (active) | 
25 | CCCCNC(=O)OCC#CI | 9.47 µM (active) and 15.2 µM (active) | 
26 | CCCCC(CC)COC(=O)c1ccccc1C(=O)OCC(CC)CCCC (configuration not stated) |  | inactive
27 | CCOC(=O)CC(SP(=S)(OC)OC)C(=O)OCC (configuration not stated) | 4.74 µM (active) | 
28 | CCCN(CCC)c1c([N+](=O)[O-])cc(S(N)(=O)=O)cc1[N+](=O)[O-] | 6.48 µM (active) | 
29 | OC(c1ccc(Cl)cc1)(c1cncnc1)c1ccccc1Cl (configuration not stated) | 4.96 µM (active) | 
30 | CO/C=C(/C(=O)OC)c1ccccc1Oc1cc(Oc2ccccc2C#N)ncn1 | 6.85 µM (active) [middle of 4 runs] | 
31 | CCCCNC(=O)n1c(NC(=O)OC)nc2ccccc21 |  | inactive
32 | CCNc1nc(Cl)nc(NC(C)C)n1 | 5.9 µM (active) | 

target: human Serotonin, 5-Hydroxytryptamine Receptor 7 (5HT7), HTR7 (gene 3363) (UniProt P34969); assay: NVS_GPCR_h5HT7: NovaScreen (NVS) G Protein-Coupled Receptor Assay for human Serotonin, 5-Hydroxytryptamine Receptor 7 (5HT7) (AID 2283255);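 note: hits reduce specific radioligand binding relative to DMSO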
Sequence (P34969 whole entry, looked up): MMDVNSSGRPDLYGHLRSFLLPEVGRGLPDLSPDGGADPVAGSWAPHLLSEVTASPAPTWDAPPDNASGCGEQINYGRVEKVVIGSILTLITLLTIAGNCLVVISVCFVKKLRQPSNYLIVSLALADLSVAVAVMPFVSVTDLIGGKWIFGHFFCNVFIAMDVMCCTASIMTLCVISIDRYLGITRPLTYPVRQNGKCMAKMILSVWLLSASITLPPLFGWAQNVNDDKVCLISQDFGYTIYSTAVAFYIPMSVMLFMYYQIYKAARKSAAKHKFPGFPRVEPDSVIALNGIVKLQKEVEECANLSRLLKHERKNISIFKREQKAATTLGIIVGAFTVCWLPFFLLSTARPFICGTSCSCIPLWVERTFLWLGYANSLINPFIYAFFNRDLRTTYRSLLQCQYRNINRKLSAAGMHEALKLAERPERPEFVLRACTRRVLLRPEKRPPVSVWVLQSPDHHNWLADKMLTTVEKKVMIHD
Method in brief: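 Filter-bound radioactivity counted after 1 h, with loss of specific radioligand binding fitted against DMSO. Membrane protein came from CHO cells expressing human 5HT7. Chemicals were tested first at 25 uM in duplicate, then in concentration series if active.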

Row | SMILES | AC50 | outcome
33 | COC(=O)N(OC)c1ccccc1COc1ccn(-c2ccc(Cl)cc2)n1 | 0.944 µM (active) | 
34 | O=C(Nc1ccccc1)Nc1ccnc(Cl)c1 | 14.1 µM (active) | 
35 | CN(C)C(=S)SSC(=S)N(C)C | 6.92 µM (active) | 
36 | CO/C=C(/C(=O)OC)c1ccccc1Oc1cc(Oc2ccccc2C#N)ncn1 | 5.24 µM (active) | 
37 | C#CCOS(=O)OC1CCCCC1Oc1ccc(C(C)(C)C)cc1 (configuration not stated) | 25 µM (active) | 
38 | Oc1ccccc1-c1ccccc1 |  | inactive
39 | CC1COC(Cn2cncn2)(c2ccc(Oc3ccc(Cl)cc3)cc2Cl)O1 (configuration not stated) |  | inactive

target: human Adenosine A2a Receptor (AdoRA2a), ADORA2A (gene 135) (UniProt P29274); assay: NVS_GPCR_hAdoRA2a: NovaScreen (NVS) G Protein-Coupled Receptor Assay for human Adenosine A2a Receptor (AdoRA2a) (AID 2283256)
Sequence (P29274 whole entry, looked up): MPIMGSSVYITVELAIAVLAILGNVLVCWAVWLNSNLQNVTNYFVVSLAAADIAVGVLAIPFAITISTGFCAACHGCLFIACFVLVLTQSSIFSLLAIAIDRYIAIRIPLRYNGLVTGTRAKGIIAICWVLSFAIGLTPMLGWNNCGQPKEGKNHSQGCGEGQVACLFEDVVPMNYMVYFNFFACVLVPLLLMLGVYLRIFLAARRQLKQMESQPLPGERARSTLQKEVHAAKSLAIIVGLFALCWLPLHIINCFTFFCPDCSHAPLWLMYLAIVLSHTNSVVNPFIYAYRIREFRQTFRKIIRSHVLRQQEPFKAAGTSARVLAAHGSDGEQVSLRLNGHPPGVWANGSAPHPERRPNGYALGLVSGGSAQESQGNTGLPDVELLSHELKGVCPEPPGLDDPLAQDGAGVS
Method in brief: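 HEK293-derived receptor preparation, radioligand displacement, 1.5 h, filtration + scintillation read. Loss of bound signal scored vs DMSO. Single-point 25 uM in duplicate first, then concentration-response for actives.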

Row | SMILES | AC50 | outcome
40 | COc1nc(NC(C)C)nc(NC(C)C)n1 | 9.33 µM (active) | 
41 | CCOC(=O)CC(SP(=S)(OC)OC)C(=O)OCC (configuration not stated) | 5.74 µM (active) | 
42 | CCCN(CCC)c1c([N+](=O)[O-])cc(S(N)(=O)=O)cc1[N+](=O)[O-] |  | inactive
43 | Oc1ccccc1-c1ccccc1 |  | inactive
44 | CCNc1nc(Cl)nc(NC(C)C)n1 | 4.96 µM (active) and 6.26 µM (active) | inactive

target: human Adrenergic, Alpha 2A Receptor (Adra2A), ADRA2A (gene 150) (UniProt P08913); assay: NVS_GPCR_hAdra2A: NovaScreen (NVS) G Protein-Coupled Receptor Assay for human Adrenergic, Alpha 2A Receptor (Adra2A) (AID 2283257)
Sequence (P08913 whole entry, looked up): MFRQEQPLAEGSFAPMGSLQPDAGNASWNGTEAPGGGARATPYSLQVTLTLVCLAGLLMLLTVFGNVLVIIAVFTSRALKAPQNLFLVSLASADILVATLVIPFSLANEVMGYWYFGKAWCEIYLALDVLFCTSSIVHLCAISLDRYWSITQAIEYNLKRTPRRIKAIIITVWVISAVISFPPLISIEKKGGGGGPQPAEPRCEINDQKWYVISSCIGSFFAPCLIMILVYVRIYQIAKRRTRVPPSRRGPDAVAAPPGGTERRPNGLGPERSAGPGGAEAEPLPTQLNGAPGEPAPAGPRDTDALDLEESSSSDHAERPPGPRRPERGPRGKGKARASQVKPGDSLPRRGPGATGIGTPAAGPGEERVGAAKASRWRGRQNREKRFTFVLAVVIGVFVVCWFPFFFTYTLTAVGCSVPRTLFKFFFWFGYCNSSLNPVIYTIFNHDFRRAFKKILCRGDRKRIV
Method in brief: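 Displacement of a specific radioligand from HT29 membrane protein was counted by filter scintillation after 1 h. Compounds were screened in duplicate at 25 uM, and actives were retested in concentration series. Fitting was positive-direction against DMSO.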

Row | SMILES | AC50 | outcome
45 | O=C(Nc1ccccc1)Nc1ccnc(Cl)c1 | 11.6 µM (active) | 
46 | N#CC(CCc1ccc(Cl)cc1)(Cn1cncn1)c1ccccc1 (configuration not stated) |  | inactive
47 | Fc1ccc(Oc2ccnc3cc(Cl)cc(Cl)c23)cc1 |  | inactive
48 | CCON=C(CC)C1=C(O)CC(c2c(C)cc(C)cc2C)CC1=O (configuration not stated) | 4.3 µM (active) | 

target: human Adrenergic, Beta 1 Receptor (Adrb1), ADRB1 (gene 153) (UniProt P08588); assay: NVS_GPCR_hAdrb1: NovaScreen (NVS) G Protein-Coupled Receptor Assay for human Adrenergic, Beta 1 Receptor (Adrb1) (AID 2283258)
Sequence (P08588 whole entry, looked up): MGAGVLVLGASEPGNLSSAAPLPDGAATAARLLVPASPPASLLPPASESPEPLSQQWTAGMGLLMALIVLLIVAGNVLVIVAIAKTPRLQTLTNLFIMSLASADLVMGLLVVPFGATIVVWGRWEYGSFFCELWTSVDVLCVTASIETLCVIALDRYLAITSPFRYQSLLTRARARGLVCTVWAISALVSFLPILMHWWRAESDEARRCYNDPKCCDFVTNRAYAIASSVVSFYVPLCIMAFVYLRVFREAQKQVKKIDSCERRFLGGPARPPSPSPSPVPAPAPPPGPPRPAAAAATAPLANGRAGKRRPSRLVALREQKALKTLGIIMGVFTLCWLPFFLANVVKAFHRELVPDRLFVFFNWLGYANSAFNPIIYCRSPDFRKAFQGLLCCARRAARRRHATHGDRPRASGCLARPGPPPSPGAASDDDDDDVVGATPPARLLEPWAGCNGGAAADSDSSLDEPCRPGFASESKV
Method in brief: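 Membranes/protein extracted from human neuroepithelioma cells, radioligand competition binding read by filtration and scintillation 2 h post-dose. Single 25 uM duplicate screen, then concentration-response follow-up; DMSO as negative control.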

Row | SMILES | outcome
49 | COc1ccc(C(c2ccc(OC)cc2)C(Cl)(Cl)Cl)cc1 | inactive
50 | CN(C)C(=S)SSC(=S)N(C)C | inactive
51 | CO/C=C(/C(=O)OC)c1ccccc1Oc1cc(Oc2ccccc2C#N)ncn1 | inactive
52 | C#CCOS(=O)OC1CCCCC1Oc1ccc(C(C)(C)C)cc1 (configuration not stated) | inactive
53 | C=CCC1=C(C)C(OC(=O)C2C(C=C(C)C)C2(C)C)CC1=O (configuration not stated) | inactive

target: human Adrenergic, Alpha 2c Receptor (Adra2C), ADRA2C (gene 152) (UniProt P18825); assay: NVS_GPCR_hAdra2C: NovaScreen (NVS) G Protein-Coupled Receptor Assay for human Adrenergic, Alpha 2c Receptor (Adra2C) (AID 2283259)
Sequence (P18825 whole entry, looked up): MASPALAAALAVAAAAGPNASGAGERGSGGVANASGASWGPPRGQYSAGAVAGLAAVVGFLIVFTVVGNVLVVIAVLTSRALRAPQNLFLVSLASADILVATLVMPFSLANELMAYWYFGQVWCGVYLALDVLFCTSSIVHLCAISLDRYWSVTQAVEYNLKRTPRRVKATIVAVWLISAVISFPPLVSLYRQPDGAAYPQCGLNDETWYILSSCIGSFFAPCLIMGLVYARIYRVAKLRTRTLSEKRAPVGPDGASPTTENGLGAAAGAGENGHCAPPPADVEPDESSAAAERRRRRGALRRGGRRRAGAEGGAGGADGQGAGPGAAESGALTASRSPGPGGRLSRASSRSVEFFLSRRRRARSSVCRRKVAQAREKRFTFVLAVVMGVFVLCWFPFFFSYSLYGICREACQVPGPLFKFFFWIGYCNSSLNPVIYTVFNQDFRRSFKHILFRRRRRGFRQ
Procedure: NVS_GPCR_hAdra2C is a biochemical, single-readout assay that uses extracted gene-proteins from SF9 in a cell-free assay. Measurements were taken 1 hour after chemical dosing in a 96-well plate.NVS_GPCR_hAdra2C is one of one assay component(s) measured or calculated from the NVS_GPCR_hAdra2C assay. It is designed to make measurements of radioligand binding, a form of binding reporter, as detected with scintillation counting signals by Filter-based radiodetection technology.Data from the assay component NVS_GPCR_hAdra2C was analyzed into 1 assay endpoint. This assay endpoint, NVS_GPCR_hAdra2C, was analyzed in the positive analysis fitting direction relative to DMSO as the negative control and baseline of activity. Using a type of binding reporter, loss-of-signal activity can be used to understand changes in the binding as they relate to the gene ADRA2C. Furthermore, this assay endpoint can be referred to as a primary readout, because the performed assay has only produced 1 assay endpoint. To generalize the intended target to other relatable targets, this assay endpoint is annotated to the gpcr intended target family, where the subfamily is rhodopsin-like receptor.
as §1, with “The follow-up (secondary) screen tested active chemical-pairs in concentration series, as well as a few additional assays not tested in the primary screen, some selected negative inactives, and several cases re-run in the concentration series for confirmatory purposes.” left out

Row | SMILES | outcome | AC50
54 | COc1ccc(C(c2ccc(OC)cc2)C(Cl)(Cl)Cl)cc1 | inactive | 
55 | O=C(Nc1ccccc1)Nc1ccnc(Cl)c1 |  | 11.2 µM (active)
56 | C=CCC1=C(C)C(OC(=O)C2C(C=C(C)C)C2(C)C)CC1=O (configuration not stated) | inactive | 
